The results in this text go back to PubChem BioAssay (Tox21).

A number with no mark means an inactive call. Records with an inconclusive call do not appear. The source made the active and inactive calls. Unless noted, calls follow the shape of the dose curve; as a rule, active = well fitted curve in the direction sought with a large enough effect in the repeat runs; inconclusive = weak or mixed curves; inactive = no such curve, though single readings can be large; an effect the other way counts as inactive or inconclusive.

A short description of experiment [1]: qHTS assay to identify small molecule antagonists of the estrogen receptor alpha (ER-alpha) signaling pathway using the BG1 cell line in the presence of 0.1 nM 17-beta-estradiol - cell viability counter screen (AID 1259241). Also: nearly all actives have a fitted effect of over 40% in size. Also: potency is read from the fitted curve at half-maximal effect. Put shortly:
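Cytotoxicity counter-screen: live-cell protease activity measured by fluorescence (30 min reagent step) in the same wells. Cells were VM7Luc4E2 with endogenous ER-alpha and ERE-driven luciferase, treated 22 hr at 37C alongside 0.1 nM 17beta-estradiol final.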
On the technique in general: Quantitative high-throughput screening tests each substance at several concentrations.

Experiment [2] is described as follows: qHTS assay to identify small molecule antagonists of the androgen receptor (AR) signaling pathway using the MDA cell line in the presence of 0.5 nM R1881 - cell viability counter screen (AID 1259242). Also: nearly all actives have a fitted effect of over 45% in size. Also: potency is read from the fitted curve at half-maximal effect. Put shortly: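 qHTS format. MDA-kb2 (MMTV-luc, AR/GR responsive) + cpd + 0.5 nM R1881 final, 16 hr 37C/0% CO2 → CellTiter-Fluor 30 min → fluorescence intensity.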

The nature of experiment [3]: qHTS assay to identify small molecule HDAC inhibitors (AID 1259364). Also: potency is read from the fitted curve at half-maximal effect.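 Also: wild-type HCT-116 cells with endogenous class I/II HDAC activity; nearly all actives have a fitted effect of over 45% in size.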 As to activity change, negative = inhibition: top concentration of the series differs between compounds. Put shortly: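 Quantitative high-throughput format: overnight-seeded HCT-116 cells got compounds for 2 hr at 37C; HDAC-Glo I/II reagent added, 30 min RT, luminescence measured.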
The nature of experiment [4]: qHTS assay to identify small molecule HDAC inhibitors - cell viability counter screen (AID 1259365). Also: series mostly up to about 92 µM; nearly all actives have a fitted effect of over 50% in size. Put shortly:
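CellTiter-Glo luminescence (30 min, room temperature) reported viability after a 2 h compound exposure at 37 C. Cells: wild-type HCT-116, 1,500 per well, seeded the night before.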

The nature of experiment [5]: qHTS assay to identify small molecule agonists of the sonic hedgehog signaling (Shh) pathway - cell viability counter screen (AID 1259366). Also: nearly all actives have a fitted effect of over 50% in size. Also: potency is read from the fitted curve at half-maximal effect. Put shortly: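 Cytotoxicity counter screen: CellTiter-Fluor reagent added after 23 h compound exposure, then 1 h at 37C and fluorescence read. Cells were 3T3 Gli1-Luc, seeded 2,000 per well and dosed 4 h post-plating.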
Experiment [6] is described as follows: qHTS assay to identify small molecule antagonists of the sonic hedgehog signaling (Shh) pathway - cell viability counter screen (AID 1259367). Also: nearly all actives have a fitted effect of over 55% in size. Also: potency is read from the fitted curve at half-maximal effect. Put shortly:
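Tox21 library chemicals were tested on a Gli1-Luc NIH/3T3 clone (2,000 cells/well) stimulated by conditioned medium; viability was quantified as fluorescence from CellTiter-Fluor reagent added at 23 hr.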

Experiment [7] is described as follows: qHTS assay to identify small molecule agonists of the sonic hedgehog signaling (Shh) pathway (AID 1259368; calls by dose curve;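 also: NIH/3T3-derived 3T3Gli1-Luc cells carrying a stable Gli1-driven firefly luciferase reporter; series mostly up to about 92 µM; nearly all actives have a fitted effect of over 15% in size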). Put shortly:
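Quantitative high-throughput format using a Gli1-driven firefly luciferase reporter line derived from NIH/3T3 cells. After a 24 hr compound treatment at 37 C and 5% CO2, luminescence reported Gli1 response element activity.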

The target in experiment [8] is Estrogen receptor (Homo sapiens) (UniProt P03372). Kind of experiment: qHTS assay to identify small molecule antagonists of the estrogen receptor alpha (ER-alpha) signaling pathway using the BG1 cell line in the presence of 0.1 nM 17-beta-estradiol (AID 1259244). Also: nearly all actives have a fitted effect of over 50% in size. Put shortly: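 Reporter is a stably transfected luciferase under four estrogen responsive elements in VM7Luc4E2 cells expressing native full-length ER-alpha; inhibition of 0.1 nM (final) 17beta-estradiol-driven signal over 22 h is read by luminescence.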

Experiment [9] is described as follows: qHTS assay to identify small molecule phospholipidosis (PLD) inducers (AID 1259344; active = well fitted curve in the direction sought with a large enough effect; an effect the other way counts as inactive or inconclusive). Put shortly:
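Image-based: LipidTOX Red pit count/intensity per well and per cell; HepG2, 24 h compound at 37 C, PFA fixation, Hoechst counterstain.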

Experiment [10] has as its target Androgen receptor (Homo sapiens) (UniProt P10275). Kind of experiment: qHTS assay to identify small molecule antagonists of the androgen receptor (AR) signaling pathway using the MDA cell line in the presence of 0.5 nM R1881 (AID 1259243). Also: nearly all actives have a fitted effect of over 50% in size. Also: potency is read from the fitted curve at half-maximal effect. Put shortly: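 Antagonist mode quantitative HTS in MDA-kb2 MMTV-luciferase cells, agonist R1881 at 0.5 nM final, 16 hr exposure at 37C and 0% CO2, luminescent detection.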
% is scaled to controls: 0 for no effect and ±100 for the full control effect.

Androgen receptor (Homo sapiens), sequence (P10275 whole entry, looked up): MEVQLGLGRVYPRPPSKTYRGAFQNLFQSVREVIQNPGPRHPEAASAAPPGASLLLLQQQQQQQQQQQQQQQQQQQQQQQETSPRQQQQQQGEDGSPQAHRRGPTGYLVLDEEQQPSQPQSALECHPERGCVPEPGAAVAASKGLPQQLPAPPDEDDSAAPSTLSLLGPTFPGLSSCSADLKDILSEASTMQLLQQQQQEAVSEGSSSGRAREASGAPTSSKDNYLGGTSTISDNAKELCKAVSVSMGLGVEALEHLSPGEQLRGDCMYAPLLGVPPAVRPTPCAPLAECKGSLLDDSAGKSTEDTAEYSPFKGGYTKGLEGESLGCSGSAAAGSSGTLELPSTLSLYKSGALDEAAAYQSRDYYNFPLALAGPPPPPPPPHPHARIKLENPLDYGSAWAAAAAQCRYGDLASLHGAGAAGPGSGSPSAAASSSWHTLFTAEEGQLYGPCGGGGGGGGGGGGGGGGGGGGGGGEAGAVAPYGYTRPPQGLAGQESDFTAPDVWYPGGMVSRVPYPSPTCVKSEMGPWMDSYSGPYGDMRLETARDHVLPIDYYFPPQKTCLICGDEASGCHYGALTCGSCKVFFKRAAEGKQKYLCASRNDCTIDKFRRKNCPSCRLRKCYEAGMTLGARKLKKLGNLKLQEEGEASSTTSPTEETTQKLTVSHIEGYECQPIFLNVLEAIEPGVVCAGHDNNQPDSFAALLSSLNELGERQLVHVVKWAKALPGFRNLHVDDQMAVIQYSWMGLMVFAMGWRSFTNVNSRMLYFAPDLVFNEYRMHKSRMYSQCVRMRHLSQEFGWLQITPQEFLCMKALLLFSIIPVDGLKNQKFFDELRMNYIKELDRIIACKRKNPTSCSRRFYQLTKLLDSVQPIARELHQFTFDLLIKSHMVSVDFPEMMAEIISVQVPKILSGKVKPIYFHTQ
Estrogen receptor (Homo sapiens), sequence (P03372 whole entry, looked up): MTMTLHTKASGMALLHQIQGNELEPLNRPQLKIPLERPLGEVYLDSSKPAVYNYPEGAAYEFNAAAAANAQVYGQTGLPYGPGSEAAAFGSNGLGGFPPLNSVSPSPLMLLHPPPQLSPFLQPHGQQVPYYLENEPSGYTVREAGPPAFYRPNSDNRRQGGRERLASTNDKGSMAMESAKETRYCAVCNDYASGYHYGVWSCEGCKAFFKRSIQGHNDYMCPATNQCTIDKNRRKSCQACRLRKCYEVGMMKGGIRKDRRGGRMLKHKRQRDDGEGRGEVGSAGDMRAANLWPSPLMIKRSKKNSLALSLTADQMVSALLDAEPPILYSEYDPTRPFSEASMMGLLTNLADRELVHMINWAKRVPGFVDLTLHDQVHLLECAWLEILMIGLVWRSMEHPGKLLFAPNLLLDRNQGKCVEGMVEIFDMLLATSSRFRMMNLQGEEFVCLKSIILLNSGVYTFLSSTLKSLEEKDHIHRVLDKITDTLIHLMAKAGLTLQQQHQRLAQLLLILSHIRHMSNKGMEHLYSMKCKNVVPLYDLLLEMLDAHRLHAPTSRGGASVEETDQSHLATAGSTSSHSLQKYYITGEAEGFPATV

For the molecule `CCCCOC(=O)CC`, the Potency result in [1], in [2], in experiment [3], in experiment [4], in experiment [5] and in [6] was “inactive” in each case. Moreover, in [7], the Potency result is “inactive”.
As to `O=S(=O)(O)c1ccc(N=Nc2c(O)ccc3ccccc23)cc1`, the Potency in experiment [1] was 54.5 µM (active); in experiment [2], 30.6 µM (active); in experiment [3], 0.686 µM (active); in experiment [5], 27.3 µM (active). The Potency result in [7] is “inactive”.
For `COCCOc1cc2cc(C(=O)NC3CCN(C(C)C)CC3)n(CC(=O)Nc3ccc(Cl)cn3)c2cn1`, the Potency result in [1], in experiment [2], in [3], in experiment [4], in [5] and in experiment [7] was “inactive” throughout.
With `CCCCCC(C)OC(=O)COc1ccc(Cl)c2cccnc12` (centres undefined), the Potency entry in [1], in [2], in experiment [3], in [4], in [5] and in experiment [6] was “inactive” in each case. Moreover, the Potency result in experiment [7] was “inactive”.
Regarding `CCOC(=O)c1ccc(C2CCC(NC[C@H](O)COc3ccc(O)c(NS(C)(=O)=O)c3)CC2)cc1` (some centres undefined), the Potency entry in experiment [1], in [2], in experiment [3], in experiment [4] and in [7] was “inactive” throughout. Also, the Potency in experiment [6] is 50.2 µM (active).
As for `Nc1nc(-c2ccccc2)cs1`, the Potency entry in experiment [1], in experiment [2], in experiment [4], in [5], in experiment [6] and in experiment [7] was “inactive” in each case. Moreover, in experiment [3], the Potency is 21.6 µM (active).
`C=CCn1c(=O)n(CC=C)c(=O)n(CC=C)c1=O`: the Potency entry in experiment [1], in experiment [2], in experiment [3], in experiment [4], in [5] and in experiment [6] was “inactive” in each case. For the same molecule, the Potency result in experiment [7] was “inactive”.
On to `O=C1OC2(c3ccc(O)cc3Oc3cc(O)ccc32)c2ccc(N=C=S)cc21`, for which the Potency entry in experiment [1], in [2], in experiment [3], in experiment [4], in [6] and in experiment [7] was “inactive” throughout.
As to `Sc1nc2ccccc2s1`, the Potency entry in experiment [1], in experiment [2], in experiment [4] and in experiment [5] was “inactive” each time.
Take `CC/C=C\CCCCCO`: the Potency result in experiment [1], in experiment [2], in [3], in experiment [4], in experiment [5] and in experiment [6] was “inactive” throughout. The Potency entry in [7] was “inactive”.
In the case of `O=c1[nH]c2ccccc2n1CCCN1CCN(C(c2ccccc2)c2ccccc2)CC1`, the Potency result in experiment [1], in [2], in experiment [3], in [4] and in [7] was “inactive” in each case.
For the molecule `O=C(/C=C/c1ccc(O)c(O)c1)O[C@@H](C(=O)O)[C@@H](OC(=O)/C=C/c1ccc(O)c(O)c1)C(=O)O`, the Potency result in experiment [1], in experiment [2], in experiment [3], in [4] and in experiment [7] was “inactive” each time.
For `O=[N+]([O-])c1ccc(O)cc1C(F)(F)F`, the figures for the Potency in [1] and in experiment [2] were 48.6 µM (active) and 27.3 µM (active), respectively. The Potency result in [3], in experiment [4], in [5], in [6] and in experiment [7] was “inactive” throughout.
In the case of `CCC(=O)C(=O)CC`, the Potency entry in experiment [1], in [2], in experiment [3], in experiment [4], in [5] and in experiment [6] was “inactive” each time. Moreover, the Potency entry in experiment [7] was “inactive”.
On to `O=C(O)CCN(C1(C(=O)NO)CCCC1)S(=O)(=O)c1ccc(Oc2ccc(F)cc2)cc1`, for which the Potency entry in [1], in [2], in [3], in experiment [4], in [6] and in [7] was “inactive” in each case.
Turning to `CCCNCCC`, the Potency result in experiment [1], in experiment [2], in experiment [3], in experiment [4], in experiment [5] and in [6] was “inactive” throughout. Besides, in experiment [7], the Potency result was “inactive”.
As for `O=[N+]([O-])c1ccc(F)c(Cl)c1`, the Potency entry in experiment [1], in [2], in [3], in experiment [4], in experiment [5] and in experiment [6] was “inactive” each time. In addition, in experiment [7], the Potency result was “inactive”.
In the case of `CCC(C)n1ncn(-c2ccc(N3CCN(c4ccc(OC[C@H]5CO[C@](Cn6cncn6)(c6ccc(Cl)cc6Cl)O5)cc4)CC3)cc2)c1=O` (some centres undefined), the Potency result in [1], in experiment [2], in experiment [3], in experiment [4], in experiment [5] and in experiment [7] was “inactive” in each case.
With `Cc1ccc(-c2ccccc2)cc1`, the Potency entry in experiment [1], in experiment [2], in experiment [3], in experiment [4], in experiment [5] and in [6] was “inactive” in each case. The Potency result in experiment [7] is “inactive”.
`CCCCCCC1CCCC(=O)O1` (centres undefined): the Potency result in experiment [1], in experiment [2], in experiment [3], in experiment [4], in experiment [5] and in experiment [6] was “inactive” throughout. In addition, the Potency entry in experiment [7] is “inactive”.
Consider `CCC(C)[O-].CCC(C)[O-].CCOC(=O)/C=C(/C)[O-].[Al+3]`, for which the Potency entry in [1], in [2], in experiment [3], in [4], in [6] and in [7] was “inactive” each time.
Turning to `CN(C)Cc1cc(C(C)(C)C)c(O)c(C(C)(C)C)c1`, the Potency result in [1], in experiment [2], in [3], in experiment [4], in experiment [5] and in experiment [6] was “inactive” in each case. Also, in experiment [7], the Potency entry is “inactive”.
In the case of `OCC(F)(F)F`, the Potency entry in experiment [1], in experiment [2], in experiment [3], in experiment [4], in experiment [5] and in experiment [6] was “inactive” throughout. In addition, the Potency result in [7] is “inactive”.
Regarding `C/C=C/C=C/COC(=O)C(C)C`, the Potency result in [1], in experiment [2], in [3], in experiment [4], in [5] and in experiment [7] was “inactive” in each case.
Turning to `COc1cc2nc(N3CCN(C(=O)c4ccco4)CC3)nc(N)c2cc1OC`, the activity change, negative = cytotoxicity in [1] is 2.36% [at 19 µM]; in experiment [4], -0.972% [at 19 µM]. Moreover, in experiment [8], the activity change, negative = inhibition was -15.5% [at 19 µM]. For the same molecule, the Potency result in experiment [9] was “inactive”. Moreover, the viability change, negative = cytotoxic in experiment [6] was -24.8% [at 19 µM]. For the same molecule, in [7], the activity change is -4.98% [at 18.9 µM, active compounds read high].
Take `CCC(COC(=O)CCS)(COC(=O)CCS)COC(=O)CCS`: the Potency entry in [2], in experiment [8], in experiment [3], in experiment [4], in experiment [6] and in experiment [7] was “inactive” throughout.
`CN(C)[C@@H](CCOc1cccc2ccccc12)c1ccccc1`: the Potency result in experiment [1], in [8], in experiment [3], in experiment [4] and in [7] was “inactive” each time. In addition, the Potency in [10] was 26.6 µM (active).
In the case of `CNc1ccc([N+](=O)[O-])cc1`, the Potency in experiment [1] was 43.4 µM (active); in [10], 15.4 µM (active); in [5], 19.4 µM (active). Further, the Potency result in experiment [8], in experiment [3], in experiment [4], in [6] and in experiment [7] was “inactive” in each case.
As to `Cc1cc(C)c(/C=C2\C(=O)Nc3ccccc32)[nH]1`, the Potency entry in experiment [2], in [8], in experiment [9], in experiment [4], in experiment [5] and in [6] was “inactive” each time. Moreover, the Potency entry in experiment [7] was “inactive”. Also, in experiment [10], the Potency was 13.3 µM (active).
As for `CC(C)=CCC1=C(O)c2ccccc2C(=O)C1=O`, the Potency entry in experiment [10], in experiment [3] and in [4] was “inactive” each time.
